Results taken from the supplement of paper PMC4954754.
± gives the uncertainty stated by the source.

Test system: HEK293T-Rex XBP1-RLuc
Test: XBP1-RLuc splicing reporter activation, triplicate, relative to 500 nM thapsigargin (% of thapsigargin); higher = stronger IRE1/XBP1s reporter activation
Conditions: 6.8 µM; 18 h; screen: confirmation
Protocol: (§1)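 HEK293T-Rex cells stably expressing the ERSE-firefly luciferase (BiP promoter, ATF6-preferring) or XBP1-splicing Renilla luciferase (IRE1/XBP1s) reporter, 1536-well plates, compound at 6.8 µM for 18 hr at 37 °C; luminescence read […] and expressed as % activation = 100*(compound - median DMSO)/(median 500 nM thapsigargin - median DMSO). Primary screen was single-pass; confirmation screen in triplicate (mean ± SD).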

| Structure (SMILES) | XBP1-RLuc splicing reporter activation |
| --- | --- |
| COc1ccc(-c2cc(C(=O)Nc3cc(C)ccc3O)on2)cc1OC | 10.9 ± 1.2 |
| O=C(COC(=O)c1cc(O)c(O)c(O)c1)Nc1ccc(Br)cc1F | 20.18 ± 0.15 |
| CN(c1ccccc1)S(=O)(=O)c1cccc(C(=O)NCCc2ccc(O)c(O)c2)c1 | 33.2 ± 0.95 |
| O=c1/c(=C/c2ccc(O)c(O)c2)sc2nc3ccccc3n12 | 6.32 ± 0.52 |
| CC(C)c1ccc(NC(=O)/C=C/c2ccco2)cc1 | 4 ± 0.68 |
| N#Cc1ccc(-c2cccs2)nc1SCc1ccccn1 | 0.766 ± 2.5 |
| COc1cccc(C2=NOC(C(=O)Nc3cc(C)ccc3O)C2)c1 (configuration not stated) | 14.1 ± 0.22 |
| O=C(N/N=C/c1ccc(Cl)cc1)c1n[nH]c2c1CCCC2 | 3.79 ± 8.1 |
| Nc1ccc2nc(-c3ccc(Br)cc3)[nH]c2c1 | 12.5 ± 2 |
| Cc1cc(C)c2nc3sc(C(=O)N4CCCCC4)c(N)c3cc2c1 | 1.34 ± 0.73 |
| Cc1ccc(/C=N/NC(=O)c2cccc(F)c2)cc1 | 2.01 ± 0.32 |
| Cc1cccc2c1[nH]c1nc(N/N=C\c3c[nH]c4ccccc34)nnc12 | 21.8 ± 1.6 |
| CC(=O)N1CCc2c([nH]c3ccccc23)C12CCN(CCCOc1ccccc1)CC2 | 65.9 ± 4 |
| CN(C)c1ccc(/C=C(/C#N)C(=O)Nc2ccc(O)cc2)cc1 | 22.2 ± 0.63 |
| Cc1ccc(O)c(NC(=O)CCc2ccccc2)c1 | 17.5 ± 1.9 |
| Cc1nn(-c2ccc(F)cc2)c2ncc(C(=O)NCc3ccco3)c(Cl)c12 | 110 ± 9.1 |
| Cc1ccc(O)c(N=CC2=C(O)c3ccccc3C2=O)c1 | 24.1 ± 1.3 |
| CCCCNNC(=O)c1ccc(Br)cc1 | 9.12 ± 0.67 |
| COc1ccccc1-c1cc(C(=O)Nc2cc(C)ccc2O)no1 | 7.78 ± 1.3 |

| Structure (SMILES) | XBP1-RLuc splicing reporter activation |
| --- | --- |
| O=C(N/N=C/c1ccc(O)c(O)c1)c1ccc(Br)cc1 | 20.9 ± 0.79 |
| O=C(Nc1ccc2nc(NC(=O)C3CCCCC3)sc2c1)C1CCCCC1 | 6.08 ± 0.7 |
| O=C(NCCc1ccccc1)c1cc(-c2cccs2)on1 | 5.58 ± 1 |
| Cc1ccc(C(=O)Nc2sc3c(c2C#N)CCC3)cc1 | 4.62 ± 0.97 |
| O=C(N/N=C/c1cccc(Cl)c1Cl)c1ccccc1O | 6.36 ± 0.63 |
| Cc1ccc(O)c(NC(=O)c2cc(CC(C)C)on2)c1 | 30.2 ± 2.4 |
| O=C(/C=C/c1ccccc1)Nc1ccc(Br)cn1 | 0.069 ± 1.1 |
| O=C(CC(=O)Nc1ccc2nc3n(c(=O)c2c1)CCCCC3)NCc1ccco1 | 22.3 ± 2.9 |
| Cc1ccccc1NC(=O)c1sc2nc(N)c(C#N)c(-c3ccc(C(C)C)cc3)c2c1N | 15.4 ± 2.4 |
| Cn1c(-c2cccc(Cl)c2)cnc1NC(=O)c1ccccc1 | 2.86 ± 0.72 |
| Cc1ccc(O)c(-c2cc(C(F)(F)C(F)F)no2)c1 | 13.8 ± 1.5 |
| COc1ccc(C2=Nn3c(nnc3-c3ccc(OC)cc3)SC2)cc1 | 10.4 ± 1.3 |
| O=C(CCCCCCC(=O)Nc1ccccc1)NO | -3.63 ± 0.95 |
| COc1ccc(/C=N/NC(=O)c2cccc(F)c2)cc1Br | 1.01 ± 0.87 |
| O=C1N/C(=C/c2ccc(O)cc2)C(=O)N1c1cccc(Cl)c1 | 61.1 ± 1.4 |
| C=CCNC(=O)c1sc2nc3cc(C)c(C)cc3cc2c1N | -0.518 ± 1.4 |
| COc1ccc(-n2nnnc2SCC(N)=O)c(OC)c1 | 13.9 ± 1.2 |
| O=C(NC(c1ccccc1)c1ccccc1)c1csc(-c2cnccn2)n1 | 19 ± 0.61 |
| Cc1ccc(O)c(NC(=S)NC(=O)/C=C/c2ccco2)c1 | 1.05 ± 0.43 |

Test system: HEK293T-Rex ERSE-FLuc
Test: ERSE-FLuc reporter activation, triplicate confirmation, relative to 500 nM thapsigargin (% of thapsigargin); higher = stronger ATF6/ERSE reporter activation
Conditions: 6.8 µM; 18 h; screen: confirmation
Protocol: as §1

| Structure (SMILES) | ERSE-FLuc reporter activation |
| --- | --- |
| CN(c1ccccc1)S(=O)(=O)c1cccc(C(=O)NCCc2ccc(O)c(O)c2)c1 | 44.7 ± 3.8 |
| Cc1ccc(C(=O)Nc2sc3c(c2C#N)CCC3)cc1 | 27.4 ± 2.7 |
| Cc1ccc(O)c(NC(=O)c2cc(CC(C)C)on2)c1 | 84.4 ± 15 |
| Cc1ccc(O)c(-c2cc(C(F)(F)C(F)F)no2)c1 | 37.1 ± 3.1 |
